LmPK inh = LmPK (Leishmania mexicana) enzyme inhibition | 290,000 tested, 0.37% active | Q27686 | purified LmPK, Kinase-Glo ATP luminescence, 1 h | Potency, µM (top dose mostly 57.5 µM), without a hit: top-dose activity change, negative = inhibition, actives largely listed as inhibitors; active means well fitted curve in the direction sought with a large enough effect; inconclusive means small, poorly fitted or top-dose-only effect, or another doubt; inactive means no such curve, though single readings can be large; an effect the other way counts as inactive or inconclusive; further: potency means the concentration at half of the fitted maximal effect; on the % scale 0 is the no-effect control and ±100 the full control effect
Target sequence (Q27686 whole entry, looked up): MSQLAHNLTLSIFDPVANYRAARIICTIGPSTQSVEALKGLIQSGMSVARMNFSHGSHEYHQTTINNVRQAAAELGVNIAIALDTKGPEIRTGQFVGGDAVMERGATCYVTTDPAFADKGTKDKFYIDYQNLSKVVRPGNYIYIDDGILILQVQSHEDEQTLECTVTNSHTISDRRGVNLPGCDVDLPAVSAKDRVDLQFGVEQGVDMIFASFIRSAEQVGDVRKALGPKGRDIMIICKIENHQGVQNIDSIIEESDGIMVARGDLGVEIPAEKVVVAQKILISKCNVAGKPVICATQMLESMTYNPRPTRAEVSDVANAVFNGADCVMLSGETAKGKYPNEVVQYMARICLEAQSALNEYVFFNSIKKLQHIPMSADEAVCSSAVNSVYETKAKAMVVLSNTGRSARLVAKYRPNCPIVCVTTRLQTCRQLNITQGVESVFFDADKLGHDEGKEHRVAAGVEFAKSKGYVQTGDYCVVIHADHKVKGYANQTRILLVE
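Kinase-Glo luminescence read after 1 h RT reaction of 0.1 nM LmPK with 0.5 mM PEP and 0.1 mM ADP. Activity scaled between uninhibited and enzyme-free controls.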
Shiga toxin inh = blocks Shiga toxin action in Vero cells; 290,000 tested, 9.2% active; inhibition, % at 38.7 µM; Vero cells, Shiga toxin protein synthesis inhibition reporter; in the data active means inhibition mostly above about 28%, no sharp cut-off; inactive means mostly below about 43%; further: 0% is about no effect
CHX counter = affects cycloheximide protein synthesis inhibition readout, counter-screen; max response, %; 300,000 tested, 12% active; cell reporter, cycloheximide protein synthesis inhibition counterscreen; in the data active means max response mostly above about 13%, no sharp cut-off; inactive means mostly below about 14%; further: read at 38.3 µM for the half of the compounds with a filed dose; 0% is about no effect
SARS PLpro yeast-1 = blocks SARS-CoV papain-like protease in a yeast assay | 330,000 tested, 0.19% active | Potency, µM (top dose mostly 32.9 µM), for inactives: at the top dose activity, positive = growth rescue, hits mostly activators | AID 485353 | S. cerevisiae expressing SARS-CoV PLpro, growth rescue; further: potency means the concentration at half of the fitted maximal effect; 0% is about no effect; nearly all actives have a fitted effect of over 55% in size
NS1 function inh = blocks influenza NS1 protein function. Potency, µM (top dose mostly 46.1 µM), for inactives: at the top dose activity, positive = more growth. 270,000 tested, 0.4% active. AID 2326; further: potency means the concentration at half of the fitted maximal effect; actives are rising curves; nearly all actives have a fitted effect of over 50% in size
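S. cerevisiae expressing influenza A NS1, grown in glucose, washed, then diluted 1:100 into pH 6.0 -URA galactose medium with 23 nl compound. Growth recovery read as OD600; NS1-free strain serves as control.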
TbPYK inhibitor = T. brucei pyruvate kinase inhibition; Q57TT1; TbPYK enzyme, Kinase-Glo Plus ATP luminescence, 45 min; Potency, µM (titrated, usually from 76.8 µM), for the others: at the top dose activity, negative = inhibition, most hits filed as inhibitors; 410,000 tested, 0.12% active; AID 624173; active means well fitted curve in the direction sought with a large enough effect; inconclusive means small, poorly fitted or top-dose-only effect, or another doubt; inactive means no such curve, though single readings can be large; an effect the other way counts as inactive or inconclusive; further: potency means the concentration at half of the fitted maximal effect; on the % scale 0 is the no-effect control and ±100 the full control effect; nearly all actives have a fitted effect of over 50% in size
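Luminescent Kinase-Glo Plus end-point after 45 min room-temperature reaction of T. brucei pyruvate kinase started with 130 uM ADP (final). Buffer TEA 50 mM pH 7.2 with KCl, MgCl2, BSA, Tween-20; titration-based qHTS with fitted concentration-effect curves.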
SARS PLpro yeast-2 = Rescues yeast growth by inhibiting SARS-CoV PLpro. 1,000 tested, 19% active. calls only. shares compounds with SARS PLpro yeast-1. yeast expressing SARS-CoV PLpro, growth phenotype rescue. AID 652038; call rule not given here
* marks the source's active call; other numbers are inactive results; i = inactive; ? = inconclusive; / = no result shown; + = active, no number; [ ] = remark or other dose. Shown is part of a subset that was picked to be rich in hits. Unless noted, the call rests on the fitted dose curve.

SMILES	LmPK inh	Shiga toxin inh	CHX counter	SARS PLpro yeast-1	NS1 function inh	TbPYK inhibitor	SARS PLpro yeast-2
CC1(C)Nc2ccccc2C(=O)N1c1ccc(Br)cc1	/	/	/	/	/	7%	/
O=C(NNC(=O)c1cc(Cl)ccc1O)c1cccc(S(=O)(=O)N2CCOCC2)c1	/	/	/	?	/	-2%	+
COCCNC(=S)N/N=C(\C)c1ccc2cc(OC)ccc2c1	1%	-7	-2	8.9µM*	-1%	15%	i
CCCCCCOc1ccc(/C(C)=N/NC2=NCCN2)cc1[N+](=O)[O-]	0%	11	18	-4%	10%	1%	/
CN(C)S(=O)(=O)c1ccc(/C(O)=C2/C(=O)C(=O)N(Cc3cccnc3)C2c2ccncc2)cc1 (stereo unspecified)	-7%	-2	1	10µM*	-6%	1%	i
CCOc1cc(N2CCCC2)ccc1[N+](=O)[O-]	-3%	-1	-3	?	-4%	-1%	i
COc1cc(/C=N/NC(N)=S)ccc1OCc1ccc(C)cc1	6%	66*	30*	?	19%	1%	+
CC1CCCCC1NC(=O)NC(=O)CCl (stereo unspecified)	3%	-1	0	?	2%	-5%	+
O=C(CC(Nc1ccc(F)cc1)c1ccccc1)c1ccccc1 (stereo unspecified)	4%	91*	31*	3.2µM*	0%	7%	i
Nc1nc2c(ncn2[C@@H]2O[C@H](CO)[C@@H](O)[C@@H]2O)c(=[SH+])[nH]1.O=[N+]([O-])c1ccc(O)[c]([Hg])c1	/	/	/	/	-6%	/	/
COc1ccc(CNC(=S)NC2CCCC2)cc1	-1%	2	-3	?	0%	-15%	+
CC1(C(=O)Nc2ccc(F)c(Cl)c2)Cc2c(-c3ccc(C(N)=O)cc3)ccnc2O1 (stereo unspecified)	/	/	/	/	/	-2%	/
O=C(CN1CCCCC1)c1ccc(OC(F)F)cc1	-5%	-6	-5	?	3%	-4%	i
O=C(Nc1nc2c(Br)cc(Br)cc2c(=O)s1)c1ccco1	0%	-2	-1	-2%	-4%	-2%	/
CCn1ccc2cc(S(=O)(=O)N3CCC(C(=O)NCc4ccc(OC(C)C)cc4)CC3)ccc21	/	/	/	/	/	-1%	/
NC(=S)N/N=C/c1ccc2c(c1)OCCO2	-1%	32	28*	14µM*	/	-4%	+
Cc1cccc(C)c1NC(=O)c1cn(-c2ccccc2)nc1-c1ccccc1	0%	-7	-2	0%	-1%	-1%	/
COC(=O)C(/C=N/O)NC(=O)c1ccccc1 (stereo unspecified)	2%	-8	-1	2%	/	2%	/
CCOC(=O)c1cccc(NC(=O)c2cnn(-c3ccccc3)c2-n2cccc2)c1	/	/	/	/	/	-2%	/
CC(=O)CSc1nnc(-c2ccncc2)n1C	3%	-13	-3	?	1%	2%	i
O=C(Nc1nc(-c2ccc(F)c(F)c2)cs1)c1ccc(OCC2CCCO2)cc1 (stereo unspecified)	4%	25	2	8%	11%	-5%	/
Cc1cc(Cl)ccc1NC(=S)Nc1ccccn1	-1%	23*	33*	5µM*	-3%	0%	+
CC1(C)Cc2c(C#N)c(NCc3ccco3)nc(-c3ccco3)c2CO1	11%	-14	6	?	-2%[9.22 µM]	-17%	i
COc1ccc2c(c1OC)C(=O)N1C2SC[C@H]1C(=O)NC1CCCC1 (stereo partly specified)	-4%	12	-2	-1%	16%	10%	/
COc1cc(NC(=O)c2cc([N+](=O)[O-])ccc2N2CCOCC2)ccc1NC(=O)c1ccco1	-6%	-5	-1	14%	5%	3%	/
SMILES	LmPK inh	Shiga toxin inh	CHX counter	SARS PLpro yeast-1	NS1 function inh	TbPYK inhibitor	SARS PLpro yeast-2
COCCNC(=S)N/N=C(\C)c1ccc(OC)cc1	1%	-2	-3	22µM*	5%	2%	+
CC(=O)N/C(=C/c1ccccc1)C(=O)NC(Cc1ccccc1)C(=O)O (stereo unspecified)	-2%	-2	-2	?	-10%	-5%	i
COc1cccc(Nc2nc(-c3sc(NC(=O)c4ccco4)nc3C)cs2)c1	-11%	34	7	3%	11%	2%	/
COc1cc(NS(=O)(=O)c2ccc(NC(=O)COc3ccc(C)cc3)cc2)nc(OC)n1	-1%	13	-2	11µM*	-22%	-5%	i
COc1ccc(NC(=O)N(C)C[C@H]2Oc3c(NC(=O)C4CC4)cccc3C(=O)N([C@H](C)CO)C[C@@H]2C)cc1	/	/	/	?	/	3%	i
CN1CCN(Cc2cc(Cl)c3cccnc3c2OC(=O)c2cccs2)CC1	0%	-8	-6	11µM*	-3%	1%	i
OCCCNC(=S)Nc1ccc(Oc2ccccc2)cc1	4%	24	0	-21%	-2%	-9%	/
Cc1ccc2ncc(NC(=O)c3ccc(F)cc3)c(=O)n2c1	-7%	23	7	2%	-23%	-7%	/
Cc1onc(-c2ccccc2)c1C(=O)NC(=S)NNC(=O)c1ccccc1O	-2%	4	-3	4.5µM*	-10%	3%	i
O=C(c1ccc(O)c(Cl)c1)N1CCN(S(=O)(=O)c2ccccc2)CC1	-5%	3	-3	?	9%	2%	i
CCN1C(=O)c2cccc3c(S(=O)(=O)Nc4ccccc4OC)ccc1c23	0%	-7	-3	?	0%	89%	i
CCNC(=S)NNC(=O)C1CCCCC1	-4%	-9	4	4µM*	8%	?	i
O=C(N/N=C/c1c(O)n(-c2ccccc2Cl)c(=O)c2ccccc12)C1COc2ccccc2O1 (stereo unspecified)	5%	-7	2	11µM*	3.5µM*	-2%	+
COc1ccc(-c2csc(NC(=O)Nc3ccccc3)n2)cc1	1%	41	8	5%	3%	-12%	/
Cc1ccc(NC(=O)CCNS(=O)(=O)c2ccc(Br)cc2)cc1S(=O)(=O)N1CCOCC1	/	/	/	?	/	-1%	i
COc1ccc(NC(=O)C(=O)NNC(=O)c2cccs2)c(OC)c1	-3%	8	-3	?	6%	1%	i
COc1ccccc1OCC(=O)N1CCN(C(=O)c2ccco2)CC1	-5%	14	16	0%	-1%	-28%	/
Cc1noc(C)c1NC(=O)Nc1ccc2c(c1)CC(=O)N([C@@H](C)CO)C[C@@H](C)[C@@H](CN(C)C(=O)Nc1cccc3ccccc13)O2	/	/	/	2%	/	1%	/

Screening data deposited in PubChem BioAssay by National Center for Advancing Translational Sciences (NCATS).
